# TSHR ag: activates the human thyroid stimulating hormone receptor; P16473; HEK293-CNG-TSHR cells (CNG channel as cAMP sensor), membrane potential dye, cAMP; Potency, µM (highest dose often 57.1 µM), without a hit: at the highest dose activation, hits mostly activators; AID 926; actives 0.48% (n = 73,000); active means well fitted activation curve with a large enough effect in the main read-out, with a control signal flat, not every such curve was filed as active; inconclusive means small, poorly fitted or top-dose-only effect, or a change in a side signal; inactive means no such curve, though single readings can be large or run the other way; % of control where 0% means no effect;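 further: the control signal comes from parental cells without the receptor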
#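 HEK 293 cells stably expressing TSHR and a modified CNG channel, with CNG-only parental cells as counterscreen, were preloaded 60 min at room temperature with membrane potential dye containing 100 uM RO 20-1724. Compound exposure was 30 min, and depolarization was read as fluorescence at 590 nm.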
# GBA mod: human lysosomal glucosylceramidase modulation | P04062 | purified enzyme, resorufin glucoside fluorescence (screen aimed at inhibitors), 20 min | Potency, µM | actives 1.1% (n = 48,000) | AID 360; in the data active means potency below about 15 µM; inconclusive means mostly about 16 µM to 33 µM;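 further: the screen sought inhibitors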
#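 Compounds titrated against 0.2 nM normal enzyme, 30 uM resorufin beta-D-glucopyranoside substrate, citrate/phosphate buffer with taurocholate and tween-20, pH 5.9. Reaction ran 20 min at room temperature; fluorescence (Ex 548/Em 600) gave AC50.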
# PK Bst: modulators of Bacillus stearothermophilus pyruvate kinase; actives 1.2% (n = 51,000); purified pyruvate kinase, luminescence ATP production; ribose 5-phosphate activator present at AC10; AID 361; Potency, µM; in the data active means potency below about 11 µM; inconclusive means mostly about 12 µM to 25 µM;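 the screen sought inhibitors and activators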;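 further: scaled between full activation by ribose 5 phosphate and full inhibition by luteolin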
# HEK293 cAMP ctrl: counter-screen for TSHR agonists: cAMP increase in parental HEK293. Potency, µM (series often up to 57.1 µM), for inactives: at the highest dose activation, hits mostly activators. actives 2.5% (n = 73,000). AID 938. parental HEK293 CNG cAMP sensor, membrane potential fluorescence; further: % of control where 0% means no effect; nearly all actives have a fitted effect of over 55% in size
#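 Parental HEK 293 cells stably expressing a modified CNG channel (no TSHR) report cAMP rise as membrane depolarization. Membrane potential dye with 100 uM RO 20-1724 was loaded for 60 min at room temperature, then compound added for 30 min; fluorescence read at 590 nm.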
# Caspase-7 inhib: blocks human caspase-7 allosterically or competitively. AID 889. recombinant caspase-7, Ac-DEVD-AFC fluorescence rate. actives 0.02% (n = 75,000). P55210. Potency, µM (highest dose often 57.5 µM), for the others: at the highest dose activity change, negative = inhibition, usual class: inhibitors; active means well fitted inhibition curve with a large enough effect in the main read-out, with a control signal flat, not every such curve was filed as active; inconclusive means small, poorly fitted or top-dose-only effect, or a change in a side signal; further: % of control where 0% means no effect
# Caspase-1 inhib: allosteric or competitive inhibitors of human caspase-1; P29466; Caspase-1 enzyme, Ac-WEHD-AFC fluorogenic rate; Potency, µM (top dose mostly 57.5 µM), without a hit: at the top dose activity change, negative = inhibition, usual class: inhibitors; actives 0.03% (n = 75,000); AID 900;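 further: plate controls were vehicle for no effect and no substrate for full effect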
# * = called active by the depositor; i = inactive; ? = inconclusive; / = no result shown; [ ] = dose if it differs, or a comment. A selection: hits, their analogues and other compounds. The true share with any hit is near 4%. Unless noted, the call rests on the fitted dose curve; in most records, active means well fitted curve in the direction sought with a large enough effect; inconclusive means small, poorly fitted or top-dose-only effect, or another doubt; inactive means no such curve, though single readings can be large; an effect the other way counts as inactive or inconclusive. Potency means the concentration at half of the fitted maximal effect.
SMILES,TSHR ag,GBA mod,PK Bst,HEK293 cAMP ctrl,Caspase-7 inhib,Caspase-1 inhib
CCOC(=O)c1c(C)c(C(=O)Nc2ccc3c(c2)OCCO3)c(C)n1C,-2%[11.4 µM],>77,>57,26%,-1%,-1%
O=C(Nc1cccc(C(F)(F)F)c1)C1CCCN(c2ncccn2)C1 (stereo unspecified),?,/,>57,25µM*,0%,1%
CN(C)CC(CN(C)C)c1ccccn1,/,/,/,2%[11.4 µM],-1%[11.5 µM],-3%[11.5 µM]
Cc1cccc(NC(=O)c2ccc(NS(=O)(=O)c3c(C)noc3C)cc2)c1,-10%,12*,>57,-2%,1%,1%
O=C(NCCN1CCOCC1)NC1(C(F)(F)F)Oc2ccccc2O1,2%,i,>57,2%,1%,1%
CO/N=C(\C(=O)N[C@@H]1C(=O)N2C(C(=O)O)=C(CSc3nc(=O)c(O)nn3C)CS[C@@H]12)c1csc(N)n1,2%,/,/,-8%,-2%,-1%
COc1cccc(NC(=O)c2ccccc2-c2nc(-c3ccc(F)cc3)no2)c1,?,>77,>57,32µM*,-3%,0%
CCOCCOCC,0%,/,/,8%,-5%,-1%
CCOC(=O)c1c(C)n(CC(O)c2ccccc2)c2ccc(O)cc12 (stereo unspecified),25µM*,>77,>57,-2%,1%,-1%
CCOC(=O)CSc1nc2ccccc2c(=O)n1Cc1ccco1,?,>77,>57,?,-4%,1%
COc1ccc(C(C)=O)cc1CSc1nnc(C)s1,12%,/,/,10%,1%,0%
Cc1ccc(C(=O)c2coc3ccc(O)c(CN4CCN(C)CC4)c23)cc1,?,i,>57,13µM*,1%,1%
COCCN(C(=O)Cn1nnc2ccccc21)C(C(=O)NC1CCCC1)c1cccc(OC)c1OC (stereo unspecified),?,>77,>57,20µM*,0%,0%
COCCn1c(=O)c(-c2ccccc2)nc2cnc(Nc3cccc(OC)c3)nc21,0%,/,/,-2%,?,/
N#Cc1nc(-c2ccc(F)cc2)oc1N1CCCC1,/,/,9.5*,/,/,/
CCOC(=O)c1cnc2c(-c3ccccc3)cnn2c1N,0%,>77,2.3*,4%,1%,0%
Brc1ccc2[nH]c3nc(SCCN4CCOCC4)nnc3c2c1,-2%[11.4 µM],9.6*,>57,-7%,0%,1%
CCc1c(C(=O)Nc2ccc(OC)c(Cl)c2)[nH]c(C)c1C(C)=O,9%,>77,3.1*,-8%,-2%,0%
c1ccc2c(N3CCOCC3)nc(-c3ccoc3)nc2c1,/,/,/,14%,-3%,-1%
O=C(NCc1nc2ccccc2[nH]1)c1cccs1,?,/,/,5µM*,0%,-2%
C/C=C\C1=C(CO)C(=O)[C@@H]2OC2C1=O (stereo partly specified),9%[11.4 µM],/,/,-1%[11.4 µM],-1%[11.5 µM],-1%[11.5 µM]
COC(=O)c1ccccc1NC(=O)Cn1c(-c2nonc2N)nc2ccccc21,?,>77,>57,16µM*,0%,-1%
COc1cccc(OC)c1-c1nnc(-c2cn(C)c3ccccc23)o1,?,>77,>57,20µM*,0%,0%
COc1ccccc1CNc1ncnc2ccc(-c3ccccc3C#N)cc12,?,/,/,?,-7%,-4%
O=S(=O)(c1cccc(C(F)(F)F)c1)N1c2ccccc2-n2cccc2[C@H]1c1cccnc1,?,/,/,?,-8%[11.5 µM],0%[11.5 µM]
SMILES,TSHR ag,GBA mod,PK Bst,HEK293 cAMP ctrl,Caspase-7 inhib,Caspase-1 inhib
COc1ccc(-c2cc(C(=O)OCC(=O)N(C)C)c3ccccc3n2)cc1,12%,>77,9.8*,13%,-26%,?
N=c1n(CCO)c2ccccc2n1CCOc1ccccc1,9%,6*,>57,27%,-1%,0%
COc1ccc(-c2ccc(-c3nnc(Cc4ccc(OC)c(OC)c4)o3)cc2)cc1,/,>77,>57,28%,3%,-1%
Cc1noc(C)c1-c1nc(NCc2ccccc2)c2ccccc2n1,?,/,/,25µM*,-8%,-4%
CN1CCN(C(=O)c2ccc(-n3c(=O)c(=O)[nH]c4ccccc43)cc2)CC1,0%,/,/,-18%,0%,-2%
N[C@@H](CSCc1ccc(I)cc1)C(=O)O,?,/,/,?,-1%[11.5 µM],-3%[11.5 µM]
COc1cc(C(=O)Oc2ccccc2N)cc(OC)c1OC,3.2µM*,/,/,-1%[11.4 µM],0%,-2%
CC(=O)c1c(C)nc2ccccc2c1N,1%,>77,2.5*,-7%,-2%,-1%
Cc1cc(N2CCOCC2)nc2ccc(NC(=O)CCC(=O)N3CCCCC3)cc12,3%,2.4*,>11,-2%,0%,-3%
Cc1noc(C)c1CSc1nc2ccccc2c(=O)n1-c1ccc(F)cc1F,?,>77,>57,16µM*,-1%,-3%
CN1CCc2c(sc3c2C(=O)NC(c2cccc(OC(=O)c4cccs4)c2)N3)C1 (stereo unspecified),5%,/,/,22%,?,/
C#CCCCO/N=C1/C[C@@H](O)[C@@H](O)[C@@H]2[C@@H]3C(=O)N(C(C)(C)C)C(=O)[C@H]3CC[C@H]12,4%[11.4 µM],/,/,2%[11.4 µM],0%[11.5 µM],-9%[11.5 µM]
O=[N+]([O-])c1ccc(Cl)c(CNc2ncnc3c2ncn3[C@@H]2CCCCO2)c1,0%[11.4 µM],/,/,0%[11.4 µM],0%[11.5 µM],2%[11.5 µM]
COc1ccc(C(c2nnnn2C2CCCC2)N2CCC(C)CC2)cc1 (stereo unspecified),?,>77,>57,20µM*,-1%,-2%
Cc1ccc2c(Cl)cc(Cl)c(O)c2n1,/,/,/,/,0%,0%
CN(Cc1ccco1)c1ncncc1-c1cccnc1,2%,/,/,10%,-12%,-6%
CCC(C)(C(=O)NC1CCCC1)N(Cc1ccco1)C(=O)c1ccccn1 (stereo unspecified),?,>77,>57,?,1%,1%
CCc1ccc(S(=O)(=O)Nc2ccc(O)c(C(=O)O)c2)cc1,6%,/,/,1%,1%,0%
O=C(CSc1nc2ccccc2nc1SCC(=O)N1CCCCC1)N1CCCCC1,25µM*,/,/,17%,0%,-1%
O=c1cc(CSc2nnnn2-c2ccccc2)nc2nc[nH]n12,3%,>77,>57,11%,4%,1%
